From PubChem BioAssay (NCATS) come the findings set out here.

Inconclusive results are not listed. Unmarked numbers belong to inactive results. Calls follow the shape of the dose curve; as a rule, active = well fitted cell-killing curve with a large enough effect; inconclusive = small, poorly fitted or top-dose-only effect; inactive = no such curve, though single readings can be large or run the other way.

The assay in a line: qHTS of pediatric cancer cell lines to identify multiple opportunities for drug repurposing: Primary screen for LAN-5 cells (AID 1347100). The settings on record: LAN-5 neuroblastoma viability, CellTiter-Glo luminescence, 48 h; series mostly up to 46 µM; activity change, negative = cytotoxic: at the top concentration. An excerpt: Drug repurposing or repositioning has been offered as a strategy for drug development in oncology programs. This approach has special potential for childhood cancers and other rare or orphan diseases, where the expected return on new drug development has been a disincentive to pharmaceuticals.
In this project we exploit the poly-pharmacology of drugs to discover new indications via phenotypic screening of a panel of 19 well-characterized cell lines derived from solid tumors seen in children and adolescents. The goal is to identify approved drugs with previously unrecognized anticancer properties that has the potential to reveal new mechanisms and biological processes involved in carcinogenesis or drug resistance. We employed a titration-based paradigm (quantitative high-throughput screening or qHTS), where all compounds were tested at multiple concentrations for their effect on cell viability. Concentration-response curves (CRCs) were derived directly from the primary screen, and both potency and efficacy values were used to identify compounds with robust bioactivity profiles. We screened the NIH Chemical Genomics Center (NCGC) Pharmaceutical Collection (NPC) and Mechanism Interrogation Plate (MIPE) small molecule collections of approved and investigational compounds against these cell lines; and measured metabolically active cells after 48 hours of compound treatment as a proxy for cell viability.
Assay Submitter: Nathalia J. Martinez, National Center for Advancing Translational Sciences, National Institutes of Health, Rockville, MD, USA; email: natalia.martinez@nih.gov
[1] Shen, M et al. Quantitative high-throughput phenotypic screening of pediatric cancer cell lines identifies multiple opportunities for drug repurposing. Oncotarget 2017 Dec 19;9(4):4758-4772. PMID 29435139.
The cells were obtained from University of North Carolina (UNC), Pediatric Preclinical Testing Program (PPT), and Coriell Institute (CI).
qHTS cell viability assay:
Cells were assayed in growth media at a density of 500-1,000 cells/well. Five microliters of cells were dispensed into 1,536-well, white, solid-bottom, TC-treated plates (Greiner Bio One) using a multidrop dispenser and incubated at 37 degrees C, 5% CO2, under a humidified atmosphere for 5 hours. Twenty-three nanoliters of compounds and controls (neutral control DMSO or positive control bortezomib at final concentration of 2.3 µM) were subsequently transferred by Kalypsys pintool. For primary screens, the MIPE collection was tested at 11-point dilutions (final concentrations range from 0.78 nM to 46 µM) and the NPC collection at 8-point dilutions (final concentrations range from 0.59 nM to 46 µM). Compounds tested in follow-up screens were assayed at 11-point dilutions. Cells were incubated for 48 hours, followed by addition of 3 µL of CellTiter-Glo (Promega). After a 15 min incubation at room temperature, samples were analyzed for luminescence intensity using a ViewLux High-throughput CCD imager equipped with clear filters.
For orientation: In qHTS, concentration-response curves come from the screen itself.
As for `Cc1cccc(C(=O)O)c1O`, the “activity change, negative = cytotoxic” value was -5.28%.

Regarding `C=CCSCC1Nc2cc(Cl)c(S(N)(=O)=O)cc2S(=O)(=O)N1` (stereo not given), the “activity change, negative = cytotoxic” value was 1.59%.

As for `CCN1CC(CCN2CCOCC2)C(c2ccccc2)(c2ccccc2)C1=O` (stereo not given), the “activity change, negative = cytotoxic” value was -4.64%.

In the case of `CCCCCOC(=O)Nc1nc(=O)n([C@@H]2O[C@H](C)[C@@H](O)[C@H]2O)cc1F`, the “activity change, negative = cytotoxic” value is 21.6%.

Turning to `CC(=O)[C@@]1(O)CC[C@H]2[C@@H]3C[C@H](C)C4=CC(=O)C=C[C@]4(C)[C@@]3(F)[C@@H](O)C[C@@]21C`, the “activity change, negative = cytotoxic” value was 14.1%.

Consider `Cc1ncc(CO)c(CN)c1O`, for which the “activity change, negative = cytotoxic” value is 8.37%.

On to `C/C=C/C(=O)N(CC)c1ccccc1C`, for which the “activity change, negative = cytotoxic” value was 7.56%.

With `C[C@H]1COc2c(C3(N)CC3)c(F)cc3c(=O)c(C(=O)O)cn1c23`, the “activity change, negative = cytotoxic” value is -3.44%.

With `CC(C)c1cc2c(cc1S(=O)(=O)O)[C@@]1(C)CCC[C@@](C)(C(=O)O)[C@@H]1CC2`, the “activity change, negative = cytotoxic” value was 3.41%.

Take `CC(=O)N[C@H]1[C@H]([C@H](O)[C@H](O)CO)OC(C(=O)O)=C[C@@H]1N=C(N)N`: the “activity change, negative = cytotoxic” value was 13%.

Turning to `O=C(O)CCCc1ccccc1`, the “activity change, negative = cytotoxic” value is 2.79%.

Consider `CC(O)CCCCn1c(=O)c2c(ncn2C)n(C)c1=O` (stereo not given), for which the “activity change, negative = cytotoxic” value is 2.71%.

Regarding `O=C(O)c1ccc(OCCCOc2ccc(C(=O)O)cc2)cc1`, the “activity change, negative = cytotoxic” value was 25.3%.

`CC(=O)Nc1cccc(O)c1`: the “activity change, negative = cytotoxic” value is 12.9%.

For `NS(=O)(=O)c1cc(-c2nn[nH]n2)c(NCc2cccs2)cc1Cl`, the “activity change, negative = cytotoxic” value was 0.574%.

Regarding `CCCNC(C)C(=O)Nc1c(C)csc1C(=O)OC` (stereo not given), the “activity change, negative = cytotoxic” value was 8.26%.

As for `C1CCN2C[C@@H]3C[C@@H](CN4CCCC[C@@H]34)[C@H]2C1`, the “activity change, negative = cytotoxic” value was 18.5%.

As for `CC(CSC(=O)c1ccccc1)C(=O)N1C[C@@H](Sc2ccccc2)C[C@H]1C(=O)O` (stereo not given in full), the “activity change, negative = cytotoxic” value was -3.31% [at 16.1 µM].

On to `CCOC(=O)[C@H](CCc1ccccc1)N[C@@H](C)C(=O)N1CCC[C@H]1C(=O)O`, for which the “activity change, negative = cytotoxic” value was 14.1%.

Consider `CN1C[C@@H]2C[C@H]1CN2c1cc2c(cc1F)c(=O)c(C(=O)O)cn2C1CC1`, for which the “activity change, negative = cytotoxic” value was 9.83% [at 16.1 µM].

As for `CC(C)(C)NCC(O)COc1cccc2c1CCC(=O)N2` (stereo not given), the “activity change, negative = cytotoxic” value was 29.1%.

Consider `CCOC(=O)OC(C)OC(=O)[C@@H]1N2C(=O)[C@@H](NC(=O)[C@H](N)c3ccccc3)[C@H]2SC1(C)C` (stereo not given in full), for which the “activity change, negative = cytotoxic” value was 16%.

On to `CCCCCCCCCCCCCCCCC(C(=O)O)C(O)(CC(=O)O)C(=O)O` (stereo not given), for which the “activity change, negative = cytotoxic” value is 23.4%.

Consider `O=C(CN1CCNCC1)NC1CCCCC1`, for which the “activity change, negative = cytotoxic” value was -7.95%.

For the molecule `COC(=O)c1ccc(O)cc1`, the “activity change, negative = cytotoxic” value was 9.76%.

For `CC1(C)[C@@H](OC(=O)CCC(=O)O)CC[C@]2(C)[C@H]3C(=O)C=C4[C@@H]5C[C@@](C)(C(=O)O)CC[C@]5(C)CC[C@@]4(C)[C@]3(C)CC[C@@H]12`, the “activity change, negative = cytotoxic” value is 20.5%.

Turning to `O=C1c2ccccc2S(=O)(=O)N1CCCCN1CCN(c2ncccn2)CC1`, the “activity change, negative = cytotoxic” value is -6.01%.

Regarding `CN[C@@H]1[C@H](O)[C@H](NC)[C@H]2O[C@@]3(O)C(=O)C[C@@H](C)O[C@H]3O[C@@H]2[C@H]1O`, the “activity change, negative = cytotoxic” value is 21.7%.

In the case of `Cc1ccc(S(=O)(=O)NC(=O)NC2CCCCCCC2)cc1`, the “activity change, negative = cytotoxic” value was 15.4%.

On to `CO[C@@]1(NC(=O)C(C(=O)O)c2ccc(O)cc2)C(=O)N2C(C(=O)O)=C(CSc3nnnn3C)CO[C@@H]21` (stereo not given in full), for which the “activity change, negative = cytotoxic” value was 12.3%.

As for `O=C(O)/C=C/c1ccc(Cn2ccnc2)cc1`, the “activity change, negative = cytotoxic” value was 6.18%.

For `Cc1cc(NC(=O)C2=C(O)c3ccccc3S(=O)(=O)N2C)no1`, the “activity change, negative = cytotoxic” value is 3.65%.

`CCC(C)(CN(C)C)OC(=O)c1ccccc1` (stereo not given): the “activity change, negative = cytotoxic” value is 5.95%.

`CCOC(=O)[C@H](CCc1ccccc1)N[C@@H](C)C(=O)N1Cc2cc(OC)c(OC)cc2C[C@H]1C(=O)O`: the “activity change, negative = cytotoxic” value is 25.5%.

Take `CN1C(C)(C)CCCC1(C)C`: the “activity change, negative = cytotoxic” value is -8.99%.

Take `O=C(O)CCC(=O)O`: the “activity change, negative = cytotoxic” value is 13%.

Take `OCc1ccc(Cl)cc1Cl`: the “activity change, negative = cytotoxic” value is 2.98%.

In the case of `O=C(O)Cc1cn(-c2ccccc2)nc1-c1ccc(Cl)cc1`, the “activity change, negative = cytotoxic” value was 0.672%.

`CC(=O)Oc1cccc(O)c1`: the “activity change, negative = cytotoxic” value is 2.24%.

As for `O=C1c2ccccc2C(=O)C1c1ccc(Br)cc1`, the “activity change, negative = cytotoxic” value was 9.92%.
